# Source: PubChem BioAssay AID686979 (National Center for Advancing Translational Sciences (NCATS), 2013)
# In all, about 420,000 compounds went through this assay and about 50,000 (12%) were called active. Where a call stands in place of a potency, no number is given. About 26% were inconclusive and are not listed. The call rests on the fitted dose curve; in most records, active means well fitted inhibition curve with a large enough effect; inconclusive means small, poorly fitted or top-dose-only effect; inactive means flat fitted curve, though single readings scatter. The full list was thinned out, with actives kept by preference.
# Assay: qHTS for Inhibitors of human tyrosyl-DNA phosphodiesterase 1 (TDP1): qHTS in cells in presence of CPT; further: nearly all actives have a fitted effect of over 55% in size
# Details: chicken DT40 Tdp1-/-;hTDP1 cells + 20 nM CPT, ATP luminescence, 48 h; series mostly up to 46.2 µM
# How it was run: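 Chicken DT40 Tdp1-/- cells stably complemented with human TDP1 were seeded at 400 cells/well in medium containing 20 nM camptothecin, exposed to pin-transferred compounds, and grown at 37 °C for at least 48 hr. Viability was read as ATP luminescence.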
# Potency means the concentration at half of the fitted maximal effect.
row,Structure (SMILES),Potency
1,O=C(Nc1ccccc1)/C(=C/c1ccc([N+](=O)[O-])cc1)NC(=O)c1ccccc1,inactive
2,CCCCn1c(N)c(N(CCOC)C(=O)COc2c(C)cccc2C)c(=O)[nH]c1=O,inactive
3,S=c1[nH]nc(-c2ccco2)n1/N=C/c1ccccc1,inactive
4,O=[N+]([O-])c1ccc(O)c(/C=N/Nc2ccccc2[N+](=O)[O-])c1,3.26 µM (active)
5,C[C@@H]1O[C@@H](OC[C@H]2O[C@@H](Oc3c(-c4ccc(O)cc4)oc4cc(O)cc(O)c4c3=O)[C@H](O)[C@@H](O)[C@@H]2O)[C@H](O)[C@H](O)[C@H]1O,inactive
6,Cc1ccc(CNCc2ccc3c(c2)OCO3)c(C)c1,inactive
7,Cc1ccc(C(=O)N/C(=C\c2cccs2)C(=O)NCCc2ccccn2)cc1C,inactive
8,Cc1cc(C(=O)NNC(=O)CCC2CCCCC2)c(C)o1,inactive
9,CC(=O)c1c(C)[nH]c(C(=O)COc2ccc3c(C)cc(=O)oc3c2)c1C,16.4 µM (active)
10,CCOC(=O)c1ccccc1C(=O)N1CCOCCOCCOCC1,inactive
11,COc1ccccc1OCC(O)CN1CCOCC1 (centres undefined),inactive
12,CCS(=O)(=O)N1CCC(n2c(C)nc3cccnc32)CC1,inactive
13,Cc1ccccc1N1C(=O)C2ON(c3ccccc3)C(c3ccncc3)C2C1=O (centres undefined),inactive
14,COC(=O)CSC1=C(C#N)C(c2ccccc2OC)C(C(=O)OC)C(=O)N1 (centres undefined),inactive
15,COc1cccc(CNc2nccn(-c3ccc(OC)c(OC)c3)c2=O)c1,inactive
16,CCOc1ccc(S(=O)(=O)c2cn(Cc3ccccc3)c3ccc(OCC)cc3c2=O)cc1,13 µM (active)
17,COc1ccc(CCNS(=O)(=O)c2ccc(F)cc2)cc1OC,inactive
18,COc1ccc(CNC(=O)COC(=O)C2=Cc3ccccc3OC2)cc1,inactive
19,COC(=O)C(C)N=Cc1ccccc1 (centres undefined),inactive
20,COc1ccc(C(=O)Nc2c(Cl)cc(Cl)cc2C(=O)N2CCC(C)CC2)cc1,inactive
21,Cc1cc(C)nc(N/N=C/c2c(CO)cnc(C)c2O)n1,inactive
22,CC1(C)C=Cc2c(ccc(C(=O)/C=C/c3ccccc3)c2O)O1,7.94 µM (active)
23,O=C(Cn1ccc2cc(S(=O)(=O)N3CCCC3)ccc21)NCc1ccccc1,inactive
24,COc1ccc(CNc2ncncc2-c2ccccc2C)c(OC)c1,inactive
25,Cc1cccc(S(=O)(=O)N(C)C[C@H]2OCc3cnnn3CCCC(=O)N([C@@H](C)CO)C[C@H]2C)c1,inactive

row,Structure (SMILES),Potency
1,O=C(c1ccco1)n1nc(-c2ccc(Cl)cc2)nc1NCc1ccccc1,18.4 µM (active)
2,Cc1cc(-c2ccc(S(=O)(=O)N3CCN(c4cccc(C(F)(F)F)c4)CC3)s2)on1,inactive
3,COc1cccc(CC(=O)Nc2ccc(-c3csc(C)n3)cc2)c1,inactive
4,COc1cccc(/C=C2\Sc3ccc(C(=O)NCC4CCCO4)cc3N(C)C2=O)c1 (centres undefined),18.4 µM (active)
5,CN(C)S(=O)(=O)c1cc(NC(=O)CN2C(=O)NC3(CCCc4ccccc43)C2=O)ccc1Cl (centres undefined),16.4 µM (active)
6,O=C(COC(=O)c1cccc(Cl)c1)NC(=O)NCc1ccccc1,inactive
7,O=C(O)C(=Cc1ccccc1[N+](=O)[O-])c1ccccc1,inactive
8,CCN(CC(=O)NCC(=O)Nc1cccc(C)c1C)Cc1ccccc1,inactive
9,O=C(O)CSc1ccc(S(=O)(=O)N2CCCC2)cn1,inactive
10,CCC(=O)c1ccc(OCC(=O)OCC(=O)NC2CCCCCC2)cc1,inactive
11,COc1ccccc1C1C2=C(COC2=O)Nc2cc3c(cc21)OCO3 (centres undefined),inactive
12,CC(OC(=O)CN1C(=O)C2CCCCC2C1=O)C(=O)Nc1ncc(Cl)cc1Cl (centres undefined),inactive
13,COc1ccc(CNC(=O)[C@@H]2CC=C[C@@H]3CCN(C4CC4)C(=O)[C@@H]32)cc1,inactive
14,COc1ccccc1CNc1cc(-c2ccccc2CN(C)C)ncn1,inactive
15,COc1ccc(N2C(=O)CC(Sc3n[nH]c(-c4ccc(C)cc4)n3)C2=O)cc1 (centres undefined),2.91 µM (active)
16,C=CCc1cc(C)ccc1OCCCn1ccnc1,inactive
17,CCOC(=O)CSC1=N/C(=C/c2ccc(-n3cncn3)cc2)C(=O)N1C(C)=O,20.6 µM (active)
18,Cc1cc2oc(=O)cc(CN3CCN(S(=O)(=O)c4cccs4)CC3)c2cc1C(C)C,23.1 µM (active)
19,O=C(Nc1ccccc1)c1ccccc1Br,inactive
20,CC(OC(=O)c1cc2ccccc2[nH]1)C(=O)N(C)c1ccccc1 (centres undefined),inactive
21,COc1cccc(/C=N/NC(=O)c2[nH]nc3c2CCc2ccccc2-3)c1O,2.31 µM (active)
22,Cc1ccc(Cl)cc1NC(=S)N(CCN(C)C)Cc1cccs1,inactive
23,Cc1ccc(S(=O)(=O)N(C)C)cc1NC(=O)COC(=O)/C=C/c1cccs1,inactive
24,O=C1CC(c2c(F)cccc2Cl)C(n2cncn2)C(O)=C1C1NCCc2ccccc21 (centres undefined),inactive
25,COc1ccc(CCNC(=O)CCNS(=O)(=O)c2cc(Br)cnc2N)cc1OC,inactive

row,Structure (SMILES),Potency
1,COc1ccc(OC)c(Nc2nc3ccccc3n3cnnc23)c1,4.11 µM (active)
2,COc1cccc(-c2noc(C3CCCN(C(=O)c4ccc(F)cc4)C3)n2)c1 (centres undefined),inactive
3,Cc1cc(C)c(NC(=S)N2CCCC2C(=O)O)c(C)c1 (centres undefined),inactive
4,N#Cc1c(N)nc2c3c(sc(=N)c2c1N)NC(=O)CC3c1ccccc1Cl (centres undefined),inactive
5,Cc1ccc(-c2cc(C(=O)Oc3ccccc3Cl)no2)cc1C,inactive
6,CCOCCOC(=O)C1=C(C)N(C)C(=O)NC1c1ccccc1F (centres undefined),inactive
7,COCCNc1nc(NCc2ccc(NC(C)=O)cc2)c2sccc2n1,inactive
8,Cc1cc(NC(=O)CCS(=O)(=O)c2ccc(F)cc2)no1,inactive
9,CCNC(=O)N(CC)C[C@H]1N[C@@](CC)(C(=O)OC)[C@H]2C(=O)N(Cc3ccccc3)C(=O)[C@@H]12,inactive
10,Oc1ccc(/C=N/Nc2ccc(C(F)(F)F)cn2)cc1O,2.91 µM (active)
11,O=C(NCc1ccccc1)C1=C[C@@H](C2CCCCC2)C[C@@H](OCc2ccc(CO)cc2)O1,16.4 µM (active)
12,O=C(CC[C@H]1O[C@@H](n2ccc(=O)[nH]c2=O)[C@H](O)[C@@H]1O)N[C@H](Cc1ccccc1)C(=O)NCCCN1CCCC1=O,inactive
13,COc1ccccc1C(=O)Nc1ccnn1C1CCN(Cc2cnn(C)c2)CC1,inactive
14,CSc1ccccc1NC(=O)CCS(=O)(=O)c1nc(-c2cccs2)cc(C(F)(F)F)n1,10.3 µM (active)
15,Cc1ccc2ncc(C(=O)Nc3ccc(OC(F)(F)F)cc3)c(=O)n2c1,inactive
16,C[C@@H]1CN([C@H](C)CO)C(=O)CCCn2cc(nn2)CO[C@H]1CN(C)S(C)(=O)=O,inactive
17,Cc1ccccc1CN1CCC(CNC(=O)c2cc3ccc4cccnc4c3[nH]2)CC1,16.4 µM (active)
18,COc1cc(C)ccc1OCC(=O)OCC(=O)c1ccc[nH]1,inactive
19,CCn1nc(C(=O)NNS(=O)(=O)c2cc(/C=C/C(=O)O)cc(OC)c2OC)c2ccccc2c1=O,inactive
20,C[C@H](CO)N1C[C@H](C)[C@@H](CN(C)C(=O)c2cccc(F)c2)Oc2cc(-c3cncnc3)ccc2S1(=O)=O,inactive
21,NC(=O)NCCCC(=O)O,inactive
22,CC(C)C[C@H](NC(=O)N1CC(=O)Nc2ccccc21)C(=O)N[C@H](Cc1ccccc1)C(=O)O,inactive
23,CCCCN(CC)CCCNC(=O)c1ccc(CSc2nc3ccncc3[nH]2)cc1,inactive
24,C[C@H]1CN([C@@H](C)CO)C(=O)CCCn2nncc2CO[C@@H]1CN(C)Cc1ccc(Oc2ccccc2)cc1,23.1 µM (active)
25,COc1ccccc1C(=O)COC(=O)COc1ccc(C#N)cc1,inactive

row,Structure (SMILES),Potency
1,COc1ccc(CC(=O)NCc2nnc(SCC(=O)Nc3ncc(C)s3)n2C)cc1,16.4 µM (active)
2,CCC(=O)c1c[nH]c(C(=O)NCC2CCCO2)c1 (centres undefined),inactive
3,Cc1noc(C)c1COc1ccccc1C(=O)N(C)CC(=O)Nc1cccc(F)c1,inactive
4,CNC(=O)C(NC(=O)c1ccccc1)=C(C)C,inactive
5,Cc1cc(NC(=O)/C=C/C(=O)N(CC(=O)NC2CCCC2)c2ccc(F)cc2)no1,inactive
6,O=C(Cc1ccccc1)NNS(=O)(=O)c1ccc([N+](=O)[O-])cc1,inactive
7,N/C(=N\OS(=O)(=O)c1cccc([N+](=O)[O-])c1)c1ccncc1,inactive
8,Cn1cc(S(=O)(=O)N2CCC(Cc3ccccc3)CC2)c(=O)n(C)c1=O,inactive
9,Cc1cccc(NC(=O)CSc2nnc(-c3ccco3)o2)c1,inactive
10,COC(=O)C(C)Sc1nc2c(c(=O)n(C)c(=O)n2C)n1Cc1cccc(C)c1 (centres undefined),inactive
11,O=C1CCc2cc(S(=O)(=O)Nc3ccc(C(F)(F)F)cc3)cc3c2N1CC3,inactive
12,CCOc1ccccc1NC(=O)Cn1c(=O)n(Cc2ccco2)c(=O)c2sc3ccccc3c21,inactive
13,COc1ccc(N2CC(C(=O)N[C@@H](C)C(=O)N3CCCCC3)CC2=O)cc1 (some centres undefined),inactive
14,O=C(Nc1ccc(C(=O)O)cc1)/C(=C\c1ccccc1)NC(=O)c1ccc(Br)cc1,inactive
15,CCCCCNC(=O)C1c2ccccc2Oc2ccccc21,inactive
16,Cc1ccc2nc(SCC(=O)N3CCN(c4ccccc4)CC3)nc(=O)n2c1,inactive
17,O=C(Cc1ccc(F)cc1)N1CCN=C1SCc1cccc([N+](=O)[O-])c1,inactive
18,CO[C@H]1[C@@H](O)[C@H](N)[C@@H](O[C@H]2O[C@H]([C@H](C)N)CC[C@H]2N)[C@H](O)[C@@H]1N(C)C(=O)CN,inactive
19,CCN1CCN(C(C(=O)NC2CCCC2)c2cc3c(cc2[N+](=O)[O-])OCO3)CC1 (centres undefined),inactive
20,NS(=O)(=O)c1ccc(NC(=O)/C=C/c2ccccc2Cl)cc1,inactive
21,Nc1cccnc1Sc1ccccc1,inactive
22,CCS(=O)(=O)c1ccc2c(c1)N(S(=O)(=O)c1ccccc1)CC(C(=O)O)O2 (centres undefined),inactive
23,CC(C)c1ccc(NC(=O)c2cc(S(=O)(=O)N3CCc4ccccc4C3)ccc2F)cc1,inactive
24,COC1=CC(=O)OC(c2ccc(OC)cc2)C1 (centres undefined),inactive
